# According to PubChem BioAssay AID504523 (Broad Institute, 2011):
# Screen size: about 340,000 compounds; about 490 (0.14%) were called active. The sample as a whole holds a higher share of actives than the screen did. Values without a mark were called inactive. Rule as the data show it: active = inhibition above about 12%; inconclusive = no clear call, values can overlap the other calls; inactive = below about 7.3%.
# Biological target: Kelch-like ECH-associated protein 1 (Homo sapiens) (UniProt Q14145)
# Assay: Keap1-Nrf2 protein-protein interaction inhibitors, primary screen, biochemical, fluorescence polarization, single point (AID 504523);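 also: human Keap1 Kelch domain with fluorescein labeled Nrf2 9mer peptide probe; 0% = neutral control wells and 100% = peptide positive control; higher means more block of Keap1 binding to Nrf2 peptide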
# Details: Keap1 Kelch-Nrf2 peptide fluorescence polarization, 1536-well; at 9.4 µM; hits give high values
# Chain of Kelch-like ECH-associated protein 1 (Homo sapiens) (Q14145 whole entry, looked up, the tested form may be a part): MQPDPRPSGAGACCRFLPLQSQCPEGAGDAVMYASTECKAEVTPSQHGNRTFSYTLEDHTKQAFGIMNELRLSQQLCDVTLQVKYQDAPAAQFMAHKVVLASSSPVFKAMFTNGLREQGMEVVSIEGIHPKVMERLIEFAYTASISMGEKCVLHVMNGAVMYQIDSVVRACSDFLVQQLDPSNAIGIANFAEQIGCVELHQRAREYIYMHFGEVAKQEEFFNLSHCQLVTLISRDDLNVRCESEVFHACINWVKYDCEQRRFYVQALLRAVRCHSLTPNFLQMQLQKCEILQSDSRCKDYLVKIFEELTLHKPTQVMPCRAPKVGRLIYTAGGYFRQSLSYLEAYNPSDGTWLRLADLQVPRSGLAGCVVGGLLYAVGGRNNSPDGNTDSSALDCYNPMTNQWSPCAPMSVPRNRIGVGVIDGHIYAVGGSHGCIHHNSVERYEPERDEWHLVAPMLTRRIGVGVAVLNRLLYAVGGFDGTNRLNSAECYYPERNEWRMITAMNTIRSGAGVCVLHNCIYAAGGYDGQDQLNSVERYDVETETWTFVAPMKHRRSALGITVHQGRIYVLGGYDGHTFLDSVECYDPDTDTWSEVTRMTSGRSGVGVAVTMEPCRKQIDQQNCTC
row,Structure (SMILES),inhibition
1,Cc1cccc(N=Nc2c(O)[nH]c3ccc(F)cc23)c1,0.392%
2,CC(=O)Nc1ccc(S(=O)(=O)NNC(=O)CCc2ccccc2)cc1,-9.19%
3,CN(C(=O)CC1C(=O)NCCN1Cc1ccc(F)cc1Cl)C1CCCCC1 (stereo unspecified),-12.6%
4,C=CCOC(=O)N1CCC2CC1c1cc(-c3ccc(OC)cc3)ccc12 (stereo unspecified),-0.448%
5,CC1(C)CC(=O)C(N=Nc2c(F)cccc2F)=C(O)C1,37.8% (active)
6,Cn1c(CCNS(=O)(=O)c2ccc(F)cc2)nnc1SCc1cccnc1,-1.02%
7,CCSc1nc(C)c(CCOc2cccc(C)c2)c(=O)[nH]1,1.88%
8,CCCC1OC23CCCCC2C(C#N)(C#N)C1(C#N)C(=N)O3 (stereo unspecified),20.6% (active)
9,O=C(CNCc1ccco1)Nc1cc(S(=O)(=O)N2CCOCC2)ccc1N1CCCC1,-2.82%
10,CC(Sc1nnc(C2CC2)n1C1CC1)C(=O)Nc1ccc(C(N)=O)cc1 (stereo unspecified),-1.4%
11,CC1(C)C(C=C(Cl)Cl)C1C(=O)NC(O)C(=O)c1ccccc1 (stereo unspecified),1.65%
12,Cc1ccccc1CNC(=O)CCC(=O)N1Cc2ccccc2Oc2ncccc21,0.575%
13,CCCc1nc(-c2cc3cc(C)ccc3[nH]c2=O)no1,0.406%
14,Cc1nn(C)cc1N1C(=O)c2cccc3c(N)ccc(c23)C1=O,71% (active)
15,Cc1cccc2cc3c(N)c(C(=O)N4CCCc5ccccc54)sc3nc12,-5.05%
16,CC(C)(O)C#Cc1ncc(C(F)(F)F)cc1Cl,2.69%
17,O=C(C1=C(O)C(=O)N(CCOCCO)C1c1ccccn1)c1cccs1 (stereo unspecified),5.97%
18,CC(C)(C)Nc1nc(-c2ccccn2)nc2ccccc12,-3.56%
19,COc1ccc(-c2nonc2NC(=O)c2oc3ccc(F)cc3c2C)cc1OC,4.52%
20,O=C(CCc1ccccc1)NNc1ccc(F)cc1,12.6% (active)
21,COc1ccc(Cl)cc1NC(=O)CN(C)C(=O)c1ccc2n[nH]nc2c1,0.863%
22,NC(=O)c1ccccc1N=Cc1ccc2ccccc2c1,-5.11%
23,O=C(CSc1n[nH]c(-c2cccs2)n1)N1CCCCC1,-2.81%

row,Structure (SMILES),inhibition
1,S=C(Nc1cccnc1)Nc1ccccn1,0.955%
2,O=C(CCNc1n[nH]c(=O)[nH]c1=O)N/N=C\c1ccc(Br)cc1,-2.4%
3,Nc1c(C(=O)O)cnn1-c1ccccc1,1.79%
4,CCOc1cc(CNCc2ccccn2)ccc1OCC(=O)NC(C)(C)C,-3.19%
5,CSCCC(NC(=O)COc1ccccc1)C(=O)N1CCN(c2cccc(C(F)(F)F)c2)CC1 (stereo unspecified),1.75%
6,COC(=O)C1=C(C)NC2=C(C(=O)c3ccccc32)C1c1ccc(-c2ccc(C(=O)O)cc2)o1 (stereo unspecified),-21.3%
7,CC(C)C(NS(=O)(=O)c1cccs1)C(=O)Nc1nc(C(C)(C)C)cs1 (stereo unspecified),1.11%
8,COc1ccc(C(CNC(=O)c2cc(S(=O)(=O)Nc3cccc(C)c3)ccc2C)N2CCCC2)cc1 (stereo unspecified),-2.75%
9,Cc1nonc1C1CCCN1Cc1nc(-c2ccc(F)cc2F)oc1C (stereo unspecified),-5.07%
10,COc1cc(OC)c(S(=O)(=O)Nc2ccccc2C(=O)O)cc1S(=O)(=O)Nc1ccccc1C(=O)O,15.6% (active)
11,COc1ccc(NC(=O)CN(C)C(=O)c2n[nH]c3ccccc23)cc1,0.904%
12,CN1c2ccc([N+](=O)[O-])cc2C(C)(C)C12C=Cc1cc(C(=O)O)ccc1O2 (stereo unspecified),4.39%
13,O=C1c2cccc3c([N+](=O)[O-])ccc(c23)C(=O)N1CC1CCCO1 (stereo unspecified),-6.02%
14,Cc1ccccc1OCC(=O)NCC(=O)OCC(=O)c1ccc2ccccc2c1,-0.965%
15,Cc1nc(CN(C)C(=O)CC2C(=O)NCCN2Cc2ccc(F)cc2)cs1 (stereo unspecified),-0.6%
16,CCCC(=O)Nc1ccc(C(=O)NCCCn2ccnc2)cc1,6% (active)
17,Cc1ccc(CC2CC(=O)N(c3nc(C)cc(C)n3)C2=O)cc1 (stereo unspecified),1.11%
18,CC1(C)CC(=O)C(C2=NC(C)(C)Cc3ccccc32)=C(O)C1,-1.79%
19,CC1(C)CC(=O)C(N=Nc2ccc(S(=O)(=O)N3CCCCCC3)cc2)=C(O)C1,5.03%
20,COC(=O)Cc1c(-c2[nH]c3ccccc3c2CC(=O)OC)[nH]c2ccccc12,-0.936%
21,COc1ccc(C2/C=C\CN(S(=O)(=O)c3cccs3)CC(=O)N2Cc2ccc(F)cc2)cc1 (stereo unspecified),-0.104%
22,CCCCC(=O)Nc1ccc(C(=O)NCCCn2ccnc2)cc1,-4.02%
23,Cc1ccc(-n2c(CNc3ccc(F)cc3)nnc2SCC(=O)N2CCOCC2)cc1,-5.07%

row,Structure (SMILES),inhibition
1,Cc1cc(C(=O)NCCc2ccc(Cl)cc2)n(-c2ccccc2)n1,-8.41%
2,COCCN(C(=O)C(C)N1C(=O)c2ccccc2C1=O)c1c(N)n(CC(C)C)c(=O)[nH]c1=O (stereo unspecified),-8.05%
3,Cc1cccc(C2c3c(n(C)c(=O)n(C)c3=O)N=C3c4ccccc4C(=O)C32)c1 (stereo unspecified),-0.0535%
4,CCCN(CC(=O)Nc1ccccc1OC)C(=O)CCC(=O)c1ccc(F)cc1,-3.76%
5,O=C1[C@H]2[C@@H](c3ccc(F)cc3)N3C(=O)N(c4ccc(C(F)(F)F)cc4)C(=O)[C@@]3(Cc3ccccc3)[C@H]2C(=O)N1C1CCCCC1,-3.09%
6,COc1cccc(CN2CCNC(=O)C2CC(=O)N(C)CCc2ccccn2)c1 (stereo unspecified),-0.18%
7,COc1ccc(S(=O)(=O)Nc2ccccc2C(=O)N2CCCC2)cc1C,-0.35%
8,Cc1ccc(Nc2nc(CSc3nnc(-c4ccncc4)n3-c3ccccc3C)cs2)cc1,-6.12%
9,CN1CCOC1c1ccc(C2OCCN2C)cc1 (stereo unspecified),1.77%
10,CN(C)C(=S)N=c1ssc(=S)n1Cc1ccco1,-0.0433%
11,CCCN(CCC)C(=O)C1c2ccccc2Oc2ccccc21,56.3% (active)
12,COc1ccc(/C=N/Nc2ncnc3sc4c(c23)CCCC4)cc1O,-9.16%
13,Cc1ccc(OC(=O)c2cncc(Br)c2)c(C)c1,5.58%
14,COC(=O)c1ccc(-c2noc(CN(Cc3ccccn3)CC3CCCO3)n2)cc1 (stereo unspecified),-1.93%
15,O=C(c1c(F)cccc1Cl)N1CCN(S(=O)(=O)c2ccc3c(c2)OCCCO3)CC1,-0.841%
16,O=C1CC(Cc2ccccc2)C(=O)N1c1ccc(Cl)cn1 (stereo unspecified),-0.813%
17,COC1=CC(=O)OC(C)(c2ccccc2)C1 (stereo unspecified),1.18%
18,CCCc1nnc(NC(=O)CCC(=O)NC2CC2)s1,-3.82%
19,O=C(O)CC(Cn1cnnn1)c1ccccc1 (stereo unspecified),20.2% (active)
20,CCN(CC)CC(=O)Nc1nn(-c2ccccc2)nc1C(N)=O,-0.843%
21,C=C(C)C1CC=C(C)/C(=N\NC(=O)CNc2ccccc2OC)C1 (stereo unspecified),0.164%
22,CN(Cc1nc2ccccc2c(=O)[nH]1)Cc1cc(=O)oc2ccc3ccccc3c12,-4.19%
23,O=C(Nc1ccccn1)C1CCN(S(=O)(=O)c2ccc3c(c2)OCCO3)CC1,24.3% (active)

row,Structure (SMILES),inhibition
1,O=C(C[n+]1cc(Br)cc2ccccc21)c1ccc(F)cc1,-7.79%
2,O=C1Nc2ccc([N+](=O)[O-])cc2C1=Nc1cccc(CO)c1,2.07%
3,CCCNc1c(N)c(=O)c1=O,-1.65%
4,CCOC(=O)C1(Cc2ccccc2C)CCCN(S(C)(=O)=O)C1 (stereo unspecified),-4.08%
5,CN(CC(=O)Nc1ccc(C(N)=O)cc1)S(=O)(=O)c1ccc2c(c1)OCCO2,-4.93%
6,CCN(CC)CCN1C(=O)C2C(C(=O)Nc3ccc(Br)cc3)C3C=CC2(O3)C1C(=O)NC1CCCCC1 (stereo unspecified),-0.939%
7,CC1Cc2cc(/C(O)=C3\C(=O)C(=O)N(Cc4cccnc4)C3c3ccccc3F)ccc2O1 (stereo unspecified),-1.04%
8,Nc1ccc2nc3c(=O)[nH]c(=S)[nH]c3nc2c1,39% (active)
9,c1ccc(-c2cn3c(n2)CCc2ccc4cccnc4c2-3)cc1,0.967%
10,CCCc1cc(-c2n[nH]c(=S)n2Cc2ccccc2)cs1,-5.54%
11,CCOc1cc(C2C(C(=O)OC(C)C)=C(C)NC3=C2C(=O)CCC3)cc([N+](=O)[O-])c1O (stereo unspecified),-4.98%
12,CCC(C)(C)c1ccc(Oc2ccc(NC(=O)COC(=O)C3=COCCO3)cc2)cc1,1.96%
13,O=C1c2ccccc2S(=O)(=O)c2cc(N3CCN(c4ccccn4)CC3)ccc21,3.87%
14,CCCCCNC(=O)C1c2ccccc2Oc2ccccc21,-1.43%
15,Cc1ccc(S(=O)(=O)CCC(=O)OCC(=O)N(C)Cc2ccccc2)cc1,-7.11%
16,CCN1CCC(O)(/C=C/c2ccc(C)cc2)C(C(=O)/C=C/c2ccc(C)cc2)C1 (stereo unspecified),-56.9%
17,CC[C@H]1OC(=O)[C@H](C)[C@@H](O[C@H]2C[C@@](C)(OC)[C@@H](O)[C@H](C)O2)[C@H](C)[C@@H](O[C@@H]2O[C@H](C)C[C@H](N(C)C)[C@H]2O)[C@](C)(O)C[C@@H](C)[C@@H]2N[C@@H](COCCOC)O[C@H]([C@H]2C)[C@]1(C)O,1.21%
18,CCN(CC)CCCC(C)n1c2nc(=O)[nH]c(=O)c-2nc2cc(Cl)ccc21 (stereo unspecified),152% (active)
19,CCCCNC(=O)C1CCCN(S(=O)(=O)c2ccc(S(=O)(=O)NCC(C)C)cc2)C1 (stereo unspecified),-0.397%
20,COc1ccc(OC)c(S(=O)(=O)Nc2ccccc2F)c1,-3.36%
21,CC(O)c1ccc(OCCN(C)c2ccccn2)cc1 (stereo unspecified),2.21%
22,Cc1nc2ccccn2c1C(=O)NN=C1CCN(C)CC1,-3.6%
